# Measured values reported in PubChem BioAssay (NCI).
# Compounds without any hit were thinned out: in the full panel of roughly 83,000, 20% have a hit.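 Growth was measured after 48 h exposure to one concentration of compound in 96-well plates. Values under 10 count as active.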 Values without a mark were called inactive. Activity calls are given as the source filed them.
# Columns and labels:
# Experiment in all cases: NCI-60 one-dose screen, 48 h (100 = growth as untreated, 0 = no growth, -100 = all killed)
# Conditions in all cases: 10 µM
# NCI-H23 lung = test system: NCI-H23 lung
# NCI-H226 lung = test system: NCI-H226 lung
# NCI-H322M lung = test system: NCI-H322M lung
# HOP-62 NSCLC = test system: HOP-62 NSCLC
# NCI-H460 lung = test system: NCI-H460 lung
# HOP-92 NSCLC = test system: HOP-92 NSCLC
# NCI-H522 lung = test system: NCI-H522 lung
# A549/ATCC NSCLC = test system: A549/ATCC NSCLC
# 786-0 renal = test system: 786-0 renal
# COLO 205 colon = test system: COLO 205 colon
SMILES,growth (NCI-H23 lung),growth (NCI-H226 lung),growth (NCI-H322M lung),growth (HOP-62 NSCLC),growth (NCI-H460 lung),growth (HOP-92 NSCLC),growth (NCI-H522 lung),growth (A549/ATCC NSCLC),growth (786-0 renal),growth (COLO 205 colon)
CCOc1ccc(/C=N/NC(=O)Cn2nc(Cc3ccc([N+](=O)[O-])cc3)c3onc(C)c3c2=O)cc1,28.8%,-21.1% (active),29.4%,-17.3% (active),-9.53% (active),-44.6% (active),47.6%,-23.6% (active),-79.7% (active),53.7%
O=c1[nH]c2ccccc2cc1CSc1ccc(Nc2nccc(-c3ccc4ccccc4c3)n2)cc1,18.1%,19%,70.1%,74.7%,24.3%,-3.82% (active),71.5%,22.4%,51.7%,25.3%
CNC(=O)c1cc(-c2ccc(NC(=O)Nc3ccc(C)cc3)cc2)nc2cccnc12,101%,61.4%,96.6%,90.6%,105%,64.6%,87.5%,98.1%,104%,115%
CC1(c2ccccc2)NC(=O)N(CC(=O)Nc2ccc(C(=O)/C=C/c3ccc(Br)cc3)cc2)C1=O (stereo not given),64.4%,43.4%,78.1%,61.9%,59.5%,25.1%,64.3%,38.9%,12.8%,64.1%
CCCCSc1nc(Nc2ccc(/C(C)=N/NC(N)=S)cc2)c(C#N)c(-c2ccc(F)cc2)n1,21%,20.7%,53.8%,22.7%,18.4%,-18.5% (active),43.9%,8.95% (active),-20.5% (active),47.1%
O=C(c1ccc(Cl)cc1)C1[C@H](c2ccccc2Br)[C@@H](c2ccccc2)NC12C(=O)Nc1ccccc12 (stereo not given in full),6.15% (active),21.9%,42.1%,43.6%,0.679% (active),14%,-3.71% (active),20.4%,16.3%,-42.4% (active)
C=C1CCC2C3(C)COC(c4c(F)cccc4F)OC3CCC2(C)C1CC(O)C1=CCOC1=O (stereo not given),83.5%,79.3%,108%,86%,89.2%,55.4%,-33.8% (active),71.9%,19.1%,42.4%
O=C1CCC(N2Cc3c(C#CCCCNC(=O)c4ccc(NC(=O)[C@@H]5NC6(CCCCC6)[C@@]6(C(=O)Nc7cc(Cl)ccc76)[C@H]5c5cccc(Cl)c5F)cc4)cccc3C2=O)C(=O)N1 (stereo not given in full),74.4%,24.1%,77.5%,72.7%,33.1%,39.3%,70.3%,34.5%,48.4%,70.5%
CCOC(=O)C(Cc1ccccc1)N1C(=O)/C(=C/N2N=C(c3ccc(OC)cc3)CC2c2ccc3ccccc3c2)SC1=S (stereo not given),-55.5% (active),-41.8% (active),18.2%,-54.8% (active),-3.96% (active),-8.32% (active),1.04% (active),21.7%,13.8%,-86% (active)
Cc1cc(=O)oc2cc(OCCCCOc3ccc(/C=C/C(=O)Nc4cccc(Cl)c4)cc3)ccc12,57.2%,35.9%,87.4%,54.9%,54.4%,50.9%,60.3%,55.4%,54.7%,62.3%
CC(=O)Nc1ccc(-n2cnc3cc(-c4ccc(O)cc4)ccc32)cc1C,47.6%,57%,74.9%,63.5%,36.4%,67.2%,-29.1% (active),47.5%,55.7%,93.9%
CC1=C(c2cc(-c3ccc(Cl)cc3)c(C#N)c(N)n2)C(c2ccccc2)NC(=S)N1 (stereo not given),76.1%,64.4%,96.4%,81.3%,82.6%,105%,49.4%,90.1%,67%,80.5%
COc1ccc([C@H]2C(C(=O)c3ccc(Cl)cc3)C3(N[C@@H]2c2ccccc2)C(=O)Nc2ccc(Br)cc23)cc1 (stereo not given in full),-47.4% (active),-42.5% (active),21.6%,-8.82% (active),-44.4% (active),-20.6% (active),6.07% (active),17.3%,-17.5% (active),-92% (active)
COc1ccc(NC(=O)CSc2nnc(-c3ccc4nc(-c5ccc(Cl)cc5)[nH]c4c3)o2)cc1,-9.49% (active),80.3%,45.8%,74.6%,10.7%,102%,22.6%,66%,22.5%,96.8%
COc1cc2c(cc1OC)CN(CCCCOc1cc(O)c3c(=O)cc(-c4ccccc4)oc3c1)CC2,67.2%,63.5%,92.5%,80.7%,49.6%,64.2%,58.4%,67.7%,23.9%,-43.8% (active)
O=C(NCCCCCCCCCC[P+](c1ccccc1)(c1ccccc1)c1ccccc1)c1ccc(-n2nc(-c3ccccc3O)nc2-c2ccccc2O)cc1,-66.8% (active),-58.9% (active),-91.1% (active),-64.1% (active),8.35% (active),-74.9% (active),-78.3% (active),-51.9% (active),-64% (active),-83.1% (active)
Cc1nc2c(cnn2-c2ccccc2)c(=O)n1-c1ccc(NC(=O)c2ccc(F)cc2)cc1,50.2%,56.2%,86.1%,64.6%,54.4%,85.2%,63.9%,54.6%,82.5%,62.3%
O=C(c1ccc(Cl)cc1)C1[C@H](c2ccccc2Br)[C@@H](c2ccccc2)NC12C(=O)Nc1ccc(Cl)cc12 (stereo not given in full),-22.3% (active),18.9%,44.7%,38.9%,-13.5% (active),23%,3.07% (active),19.8%,17.6%,8.59% (active)
COC(=O)c1c(C(=O)OC)c2n(c1C)[C@@H]([C@@H](C)[C@H]1CC[C@H]3[C@@H]4CCC5=CC(=O)CC[C@]5(C)[C@H]4CC[C@]13C)SC2,25%,15.7%,72.8%,64.1%,25.1%,26.3%,23.1%,37.1%,73.4%,16%
Cc1ccc(C(=O)N/C(=C2/OCCN2C)[P+](c2ccccc2)(c2ccccc2)c2ccccc2)cc1,85.1%,92.9%,100%,96.9%,83.8%,60.3%,57.8%,97.8%,103%,57.9%
O=C(c1ccc([N+](=O)[O-])c([N+](=O)[O-])c1O)n1[nH]c(=O)c2ccccc2c1=O,50.5%,82.1%,85.8%,75.5%,44.8%,78.6%,54.8%,77.6%,97.7%,124%
COc1ccc2[nH]c(=O)c(CSc3nccc(-c4ccc(Cl)cc4)n3)cc2c1,33.9%,-26.1% (active),44.9%,32.9%,9.38% (active),4.58% (active),-32.2% (active),2.57% (active),-28.6% (active),20.5%
COc1ccc(C(=O)/C=C/c2cc(C(F)(F)F)cc(C(F)(F)F)c2)cc1S(N)(=O)=O,-86.1% (active),-69.7% (active),-73.8% (active),-44.7% (active),-24% (active),-37.9% (active),-67.7% (active),-11.7% (active),-69.2% (active),-66.1% (active)
Nc1nc(-c2ccccc2)cc(-c2cc3ccccc3nc2Cl)n1,89.3%,78.1%,96.7%,89.4%,81.5%,73.1%,89.4%,91%,89.7%,110%
COc1cc2c3c(n(CCCNCCO)c(=O)c2cc1OC)-c1nc2c(cc1C3=O)OCO2,-45% (active),-88.5% (active),16.8%,0.0851% (active),-43.9% (active),7.23% (active),2.99% (active),35.6%,-25.9% (active),2.13% (active)
